This note sets out measurements from PubChem BioAssay (Tox21).

Assay [1] is described as follows: Nuclear factor erythroid 2-related factor 2/antioxidant responsive element (Nrf2/ARE) small molecule agonists: qHTS cell viability counter screen in human keratinocytes (AID 1919968; active means well fitted curve in the direction sought with a large enough effect in the repeat runs; an effect the other way counts as inactive or inconclusive; further: nearly all actives have a fitted effect of over 55% in size; further: potency means the concentration at half of the fitted maximal effect). The method in brief: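 Measured as CellTiter-Fluor fluorescence, this readout tracks cytotoxicity in the same wells as the ARE-luciferase screen. HaCaT reporter cells (1,500/well) received compounds after a 5 h pre-incubation and were exposed for 23 h.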

The nature of assay [2]: Nuclear factor erythroid 2-related factor 2/antioxidant responsive element (Nrf2/ARE) small molecule agonists: luciferase reporter gene qHTS assay in human keratinocytes (AID 1919969). Further: nearly all actives have a fitted effect of over 35% in size. Further: potency means the concentration at half of the fitted maximal effect. For orientation: A reporter such as luciferase makes a cellular process visible.
Assay [3] has as its target Gonadotropin-releasing hormone receptor (Homo sapiens) (UniProt P30968). Put plainly: Human gonadotropin-releasing hormone receptor (GnRHR) small molecule agonists, calcium flux assay in GnRHR-HEK293 cells (AID 1920063). Further: nearly all actives have a fitted effect of over 35% in size. The method in brief:
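Fluorescence kinetics (480 nm excitation, 540 nm emission; 3 min, 1 s steps) report calcium mobilisation in human GnRHR-HEK293 cells in agonist mode. Dye incubation: 1 h, 37 C.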
(In general: Calcium flux is commonly read through the fluorescence of an indicator in the cells.)

The target in assay [4] is KiSS-1 receptor (Homo sapiens) (UniProt Q969F8). Put plainly: Human kisspeptin (KISS1R) small molecule agonists, calcium flux assay in KISS1R-HEK293 cells (AID 1920064; active means well fitted curve in the direction sought with a large enough effect in the repeat runs; an effect the other way counts as inactive or inconclusive). The method in brief:
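Measures KISS1R agonism through calcium-sensitive dye fluorescence in stably transfected HEK293 cells, read for 3 min after pin-tool compound delivery; 15-point titrations in triplicate.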

A short description of assay [5]: G protein-coupled receptor (GPCR) small molecule agonists, calcium flux assay: HEK293 wild type cell line counter screen (AID 1920065). The method in brief: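 Readout: fluorescence at 480 nm excitation/540 nm emission, sampled at 1 s intervals for 3 min. Cells had been cultured 18 h, then dye-loaded 1 h at 37 C before compound or ATP addition.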
Assay [6] can be described thus: p53 small molecule agonists, cell-based qHTS assay with rat liver microsomes (AID 1963578). The method in brief:
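Compound in DMSO added to p53RE-bla cells 5 h post-plating; rat microsomes/NADPH 0.5 mg/mL final; 16 h, 37 C; LiveBLAzer 2 h RT.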
(In qHTS, concentration-response curves come from the screen itself.)

Assay [7] can be described thus: p53 small molecule agonists, cell-based qHTS assay with rat liver microsomes: qHTS cell viability counter screen (AID 1963580). Further: nearly all actives have a fitted effect of over 45% in size. The method in brief:
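Viability is assessed in parallel with the p53 reporter read: HCT-116 p53RE-bla cells receive compounds plus rat microsomes and NADPH (0.5 mg/mL final apiece), incubate 16 h at 37 C, and then CellTiter-Glo luminescence is recorded.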

For assay [8], the target named is 5-hydroxytryptamine receptor 2A (Homo sapiens) (UniProt P28223). Description: 5-hydroxytryptamine receptor 2A (HTR2A) small molecule agonists, cell-based qHTS assay (AID 1963587). Further: nearly all actives have a fitted effect of over 30% in size. Further: potency means the concentration at half of the fitted maximal effect. The method in brief:
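CHO cells stably expressing human HTR2A, plated 18 h, loaded with calcium dye 1 h at 37 C. Agonist mode: compounds added and intracellular calcium fluorescence recorded kinetically for 2 min at 1 sec intervals.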

Assay [9] concerns the target Beta-2 adrenergic receptor (Homo sapiens) (UniProt P07550). Put plainly: Adrenergic beta2 receptor (ADRB2) small molecule antagonists, cell-based qHTS assay (AID 1963592). Further: nearly all actives have a fitted effect of over 50% in size. Further: potency means the concentration at half of the fitted maximal effect. The method in brief: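 Cells (CHO, stable ADRB2 overexpression) incubated 18-20hr at 37C; compounds added from DMSO; agonist mix (1nM isoproterenol, 100uM IBMX, 25uM Ro-20-1724) added; 0.5hr RT; d2-cAMP and anti-cAMP-cryptate added; 1hr RT; 665/615 nm read.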

For assay [10], the target named is Muscarinic acetylcholine receptor M1 (Homo sapiens) (UniProt P11229). Description: Cholinergic receptor muscarinic 1 (CHRM1) small molecule antagonists, cell-based qHTS assay (AID 1963588). Further: nearly all actives have a fitted effect of over 40% in size. Further: potency means the concentration at half of the fitted maximal effect. The method in brief:
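CHRM1-CHO calcium-flux assay, antagonist mode. Cells were seeded 18 h, dye-loaded 1 h at 37 C and given compound for 5 min at RT, then acetylcholine was added at 50nM. FDSS fluorescence was read 3 min; 15 concentrations, three runs.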

Assay [11] shares this target. Description: Cholinergic receptor muscarinic 1 (CHRM1) small molecule agonists, cell-based qHTS assay (AID 1963589). Further: nearly all actives have a fitted effect of over 35% in size. The method in brief:
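Each compound was tested at 15 concentrations across three independent runs on dye-loaded CHO cells stably expressing human CHRM1, reading intracellular calcium fluorescence kinetically at 1 sec intervals.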

For assay [12], the target named is D(2) dopamine receptor (Homo sapiens) (UniProt P14416). Description: Dopamine D2 receptor (DRD2) small molecule agonists, cell-based qHTS assay (AID 1963594). Further: nearly all actives have a fitted effect of over 35% in size. The method in brief: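 HEK293 cells stably expressing human DRD2, pre-treated with PDE inhibitor Ro20-1724 (0.1 mM final) and compound 10 min at room temperature, then stimulated with NKH477 (200nM […]) for 30 min. cAMP read by HTRF (665/620 nm).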

The target is the same in assay [13]. Description: Dopamine D2 receptor (DRD2) small molecule antagonists, cell-based qHTS assay (AID 1963595; active means well fitted inhibition curve with a large enough effect in the signal ratio in the repeat runs, with a control signal flat; the % refers to the signal ratio; further: potency means the concentration at half of the fitted maximal effect). The method in brief: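 HEK293 cells stably expressing DRD2 were preincubated with 0.1 mM Ro20-1724, then with compound for 10 min at room temperature. Cells were stimulated with 200 nM NKH477 plus 12 nM quinpirole for 30 min, and cAMP was read by HTRF.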

Assay [14] in a line: p53 small molecule agonists, cell-based qHTS assay with human liver microsomes: qHTS cell viability counter screen (AID 1963579). Further: nearly all actives have a fitted effect of over 45% in size. The method in brief: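 HLM-supplemented (0.5 mg/mL final) and NADPH-supplemented (0.5 mg/mL final) p53RE-bla cultures, 4,000 cells per well, were dosed with compounds in DMSO for 16 h at 37 C; luminescent ATP detection (CellTiter-Glo, 30 min, room temperature) quantified surviving cells.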

The nature of assay [15]: p53 small molecule agonists, cell-based qHTS assay: qHTS cell viability counter screen (AID 1963581). Further: nearly all actives have a fitted effect of over 45% in size. The method in brief: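 In the same plates used for the p53 bla reporter, HCT-116 cells given compounds for 16 h at 37 C received CellTiter-Glo; luminescence was recorded 30 min later at room temperature.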
Assay [16] is described as follows: p53 small molecule agonists, cell-based qHTS assay (AID 1963582; active means well fitted activation curve with a large enough effect in the signal ratio in the repeat runs, not every such curve was filed as active; the % refers to the signal ratio; further: potency means the concentration at half of the fitted maximal effect). The method in brief:
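Compounds are pin-transferred in DMSO onto p53RE-bla cells and incubated 16 h at 37 C. The B/G FRET beta-lactamase substrate is then applied for 2 h at RT and fluorescence recorded.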

Assay [17] in a line: cAMP Responsive Elements (CRE) small molecule agonists, cell-based qHTS assay (AID 1963590). Further: potency means the concentration at half of the fitted maximal effect. The method in brief:
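Cell line: CRE-bla HEK 293T; medium DMEM/10% dialyzed FBS/0.1 mM NEAA/1 mM pyruvate/25 mM HEPES; 3 h compound exposure; beta-lactamase FRET readout after 2 h substrate loading at RT.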

Assay [18] addresses 5-hydroxytryptamine receptor 2A (Homo sapiens) (UniProt P28223). Description: 5-hydroxytryptamine receptor 2A (HTR2A) small molecule antagonists, cell-based qHTS assay (AID 1963586). Further: nearly all actives have a fitted effect of over 45% in size. Further: potency means the concentration at half of the fitted maximal effect. The method in brief: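 Antagonist-mode intracellular calcium assay: DOI (4 nM) added after 5 min compound pre-incubation at room temperature to dye-loaded HTR2A-CHO cells. Fluorescence followed for 3 min, sampled every second.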

The target in assay [19] is Beta-2 adrenergic receptor (Homo sapiens) (UniProt P07550). Put plainly: Adrenergic beta2 receptor (ADRB2) small molecule agonists, cell-based qHTS assay (AID 1963593).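 Further: CHO cells stably overexpressing human ADRB2.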 The method in brief:
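CHO cells stably over-expressing ADRB2 were plated overnight at 37C, then dosed with compounds plus a stimulation mix containing 100uM IBMX and 25uM Ro-20-1724 for 0.5hr at room temperature. cAMP was measured by HTRF competition, 1hr.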

Assay [20] can be described thus: cAMP Responsive Elements (CRE) small molecule antagonists, cell-based qHTS assay (AID 1963591; active means well fitted inhibition curve with a large enough effect in the signal ratio in the repeat runs, not every such curve was filed as active; the % refers to the signal ratio). The method in brief: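 Inhibition of NKH477-driven (0.25 uM final) CRE-beta-lactamase signal in HEK293T cells, 3 h compound exposure at 37 °C, detected by FRET substrate fluorescence.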

Values without a mark were called inactive. Results filed as inconclusive are left out. Calls of active or inactive are those of the source. Unless noted, the call rests on the fitted dose curve.

Muscarinic acetylcholine receptor M1 (Homo sapiens), sequence (P11229 whole entry, looked up): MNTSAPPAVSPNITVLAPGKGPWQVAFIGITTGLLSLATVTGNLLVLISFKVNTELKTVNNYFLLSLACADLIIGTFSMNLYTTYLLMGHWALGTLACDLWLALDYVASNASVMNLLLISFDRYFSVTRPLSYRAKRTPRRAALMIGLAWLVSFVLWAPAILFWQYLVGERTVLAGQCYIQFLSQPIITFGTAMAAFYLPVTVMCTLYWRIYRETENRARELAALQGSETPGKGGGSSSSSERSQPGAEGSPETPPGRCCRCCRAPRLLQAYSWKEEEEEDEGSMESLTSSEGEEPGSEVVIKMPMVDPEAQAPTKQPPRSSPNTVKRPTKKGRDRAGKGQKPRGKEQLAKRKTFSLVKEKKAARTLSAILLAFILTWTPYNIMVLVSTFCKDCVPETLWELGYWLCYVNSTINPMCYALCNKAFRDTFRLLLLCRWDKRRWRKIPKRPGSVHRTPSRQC
5-hydroxytryptamine receptor 2A (Homo sapiens), sequence (P28223 whole entry, looked up): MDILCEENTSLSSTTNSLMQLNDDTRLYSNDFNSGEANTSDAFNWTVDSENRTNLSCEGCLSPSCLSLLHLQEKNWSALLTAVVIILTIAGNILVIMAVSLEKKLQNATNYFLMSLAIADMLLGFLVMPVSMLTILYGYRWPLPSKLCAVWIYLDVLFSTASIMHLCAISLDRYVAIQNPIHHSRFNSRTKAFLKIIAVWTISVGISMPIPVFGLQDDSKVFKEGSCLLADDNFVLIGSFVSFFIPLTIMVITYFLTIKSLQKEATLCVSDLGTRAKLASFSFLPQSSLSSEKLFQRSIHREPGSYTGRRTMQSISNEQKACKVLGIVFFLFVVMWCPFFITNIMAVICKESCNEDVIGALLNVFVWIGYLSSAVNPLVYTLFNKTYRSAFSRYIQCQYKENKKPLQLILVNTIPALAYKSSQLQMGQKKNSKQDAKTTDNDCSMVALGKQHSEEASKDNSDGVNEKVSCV
D(2) dopamine receptor (Homo sapiens), sequence (P14416 whole entry, looked up): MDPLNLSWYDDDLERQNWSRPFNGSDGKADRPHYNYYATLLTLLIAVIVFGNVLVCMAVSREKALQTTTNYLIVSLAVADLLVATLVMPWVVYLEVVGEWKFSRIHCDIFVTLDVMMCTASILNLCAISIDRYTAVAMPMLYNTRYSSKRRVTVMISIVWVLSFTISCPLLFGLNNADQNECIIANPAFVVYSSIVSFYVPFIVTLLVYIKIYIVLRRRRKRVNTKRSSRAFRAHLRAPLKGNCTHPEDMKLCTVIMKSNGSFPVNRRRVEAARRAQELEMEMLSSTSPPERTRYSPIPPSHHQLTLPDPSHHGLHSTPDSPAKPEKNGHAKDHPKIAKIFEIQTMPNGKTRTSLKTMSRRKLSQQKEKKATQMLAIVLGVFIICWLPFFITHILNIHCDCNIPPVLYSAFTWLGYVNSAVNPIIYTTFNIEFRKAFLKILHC
Beta-2 adrenergic receptor (Homo sapiens), sequence (P07550 whole entry, looked up): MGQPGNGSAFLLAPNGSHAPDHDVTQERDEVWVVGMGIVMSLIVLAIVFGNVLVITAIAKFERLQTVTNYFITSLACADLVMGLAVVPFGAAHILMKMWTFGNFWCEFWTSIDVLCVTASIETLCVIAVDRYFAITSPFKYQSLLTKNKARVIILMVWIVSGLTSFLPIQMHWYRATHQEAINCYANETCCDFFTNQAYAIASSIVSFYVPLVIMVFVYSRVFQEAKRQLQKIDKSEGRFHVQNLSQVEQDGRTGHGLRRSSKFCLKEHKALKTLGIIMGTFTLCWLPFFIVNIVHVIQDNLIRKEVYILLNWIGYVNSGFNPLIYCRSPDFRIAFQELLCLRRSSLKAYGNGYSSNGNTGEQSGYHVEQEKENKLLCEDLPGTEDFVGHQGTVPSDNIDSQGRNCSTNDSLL
Gonadotropin-releasing hormone receptor (Homo sapiens), sequence (P30968 whole entry, looked up): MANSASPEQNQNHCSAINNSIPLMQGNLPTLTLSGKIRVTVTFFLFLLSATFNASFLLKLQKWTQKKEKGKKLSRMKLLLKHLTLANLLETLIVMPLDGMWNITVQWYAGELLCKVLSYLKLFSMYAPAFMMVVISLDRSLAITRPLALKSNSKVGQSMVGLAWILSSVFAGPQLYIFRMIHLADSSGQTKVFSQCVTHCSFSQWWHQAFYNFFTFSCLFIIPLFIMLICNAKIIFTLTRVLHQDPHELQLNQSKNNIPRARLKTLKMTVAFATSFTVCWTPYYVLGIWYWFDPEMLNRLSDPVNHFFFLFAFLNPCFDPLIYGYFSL
KiSS-1 receptor (Homo sapiens), sequence (Q969F8 whole entry, looked up): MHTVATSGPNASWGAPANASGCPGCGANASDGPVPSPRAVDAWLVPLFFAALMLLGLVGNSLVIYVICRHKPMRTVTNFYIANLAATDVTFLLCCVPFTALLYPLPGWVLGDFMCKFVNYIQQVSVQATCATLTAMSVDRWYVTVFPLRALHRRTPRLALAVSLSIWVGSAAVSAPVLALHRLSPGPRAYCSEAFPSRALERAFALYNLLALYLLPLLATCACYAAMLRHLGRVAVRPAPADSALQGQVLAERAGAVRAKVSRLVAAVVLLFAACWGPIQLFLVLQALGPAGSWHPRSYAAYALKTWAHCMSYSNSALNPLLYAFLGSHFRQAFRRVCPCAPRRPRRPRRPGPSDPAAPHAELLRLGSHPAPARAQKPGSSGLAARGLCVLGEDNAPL

As to `CCN(CCCc1ccccc1)CCCc1ccccc1`, the Potency result in assay [1], in assay [2], in assay [3], in assay [4], in assay [5] and in [6] was “inactive” in each case. In addition, the Potency result in assay [7], in [8] and in assay [9] was “inactive” throughout.
Take `CN(C)CCOc1ccc(/C(=C(/CCCl)c2ccccc2)c2ccccc2)cc1`: the Potency in [1] is 22.8 µM (active); in [8], 40.9 µM (active); in assay [9], 57.2 µM (active); in [13] it was 57.2 µM (active). Also, the Potency result in assay [2], in assay [3], in assay [4], in [5], in assay [6] and in assay [10] was “inactive” throughout. The Potency result in assay [11] and in assay [12] was “inactive” in each case.
For `Nc1nc(Cl)nc2c1ncn2[C@H]1C[C@H](O)[C@@H](CO)O1`, the Potency result in [1], in assay [2], in assay [3], in assay [4], in assay [5] and in assay [14] was “inactive” in each case. Besides, the Potency result in assay [7], in assay [15], in assay [9], in assay [12] and in assay [13] was “inactive” throughout. For the same molecule, the Potency in [16] is 0.572 µM (active); in assay [17] it was 60.7 µM (active).
As to `O=c1[nH]c2ccc(S(=O)CCN3CCC(Cc4ccc(F)cc4)CC3)cc2o1` (stereo not drawn), the Potency entry in assay [1], in assay [3], in [4], in [5], in assay [6] and in assay [7] was “inactive” throughout. The Potency result in [16], in assay [18], in [8], in assay [11], in assay [9] and in assay [19] was “inactive” throughout. Besides, the figures for the Potency in [2] and in assay [10] were 61.1 µM (active) and 14.9 µM (active), respectively.
With `Cc1nc2sccn2c(=O)c1CCN1CCC(=C(c2ccc(F)cc2)c2ccc(F)cc2)CC1`, the Potency is 26.6 µM (active) in assay [1], 2.59 µM (active) in assay [10] and 26.6 µM (active) in [13]. Also, the Potency result in assay [2], in assay [3], in [4], in [5], in assay [6] and in assay [7] was “inactive” in each case. Further, the Potency result in [15], in [8], in assay [11] and in assay [12] was “inactive” in each case.
With `CC1=CC=C(C(C)C)CC1`, the Potency entry in assay [1], in assay [2], in [3], in assay [4], in assay [5] and in assay [14] was “inactive” in each case. The Potency result in assay [7], in assay [15], in [16], in assay [18], in [8] and in [10] was “inactive” in each case. For the same molecule, the Potency result in assay [11], in [17], in [20], in [9], in assay [19] and in assay [12] was “inactive” throughout. The Potency result in assay [13] is “inactive”.
`CN1CC(=O)N2[C@H](c3ccc4c(c3)OCO4)c3[nH]c4ccccc4c3C[C@@H]2C1=O`: the Potency result in [1], in [2], in assay [3], in assay [4], in assay [5] and in [14] was “inactive” each time. For the same molecule, the Potency result in assay [7], in assay [15], in assay [18], in assay [8], in assay [10] and in assay [11] was “inactive” in each case. Besides, the Potency entry in [17], in [20], in [9], in [19] and in [12] was “inactive” in each case.
As for `O=C=NC1CCC(CC2CCC(N=C=O)CC2)CC1` (stereo not drawn), the Potency in assay [1] is 12.2 µM (active); in assay [18], 2.98 µM (active); in assay [8] it was 1.95 µM (active); in assay [10], 4.21 µM (active). The Potency entry in assay [2], in assay [3], in assay [4], in [5], in assay [14] and in [7] was “inactive” each time. For the same molecule, the Potency result in assay [15], in [16], in [11], in [17], in [20] and in assay [9] was “inactive” in each case. The Potency result in [19] and in [12] was “inactive” each time.
For the molecule `CC(C)(C)c1ccc(N)cc1`, the Potency result in [1], in assay [2], in assay [3], in [4], in assay [5] and in assay [14] was “inactive” each time. The Potency result in [7], in [15], in assay [18], in assay [8], in [10] and in assay [11] was “inactive” each time. Further, the Potency result in assay [17], in assay [20], in assay [9], in assay [19], in [12] and in assay [13] was “inactive” throughout.
